# Screening results as filed in PubChem.
# FEN1 inh = qHTS Assay for the Inhibitors of Human Flap endonuclease 1 (FEN1) | hit rate 0.35% among 390,000 | P39748 | Potency, µM (top dose mostly 114 µM), for the others: top-dose activity change, negative = inhibition, actives largely listed as inhibitors | Recombinant FEN1 flap cleavage, fluorescence, 15 min; note: potency is the fitted concentration of half-maximal effect; % is set by controls: 0 for no effect and ±100 for the full control effect; nearly all actives have a fitted effect of over 65% in size
# Target sequence (P39748 whole entry, looked up): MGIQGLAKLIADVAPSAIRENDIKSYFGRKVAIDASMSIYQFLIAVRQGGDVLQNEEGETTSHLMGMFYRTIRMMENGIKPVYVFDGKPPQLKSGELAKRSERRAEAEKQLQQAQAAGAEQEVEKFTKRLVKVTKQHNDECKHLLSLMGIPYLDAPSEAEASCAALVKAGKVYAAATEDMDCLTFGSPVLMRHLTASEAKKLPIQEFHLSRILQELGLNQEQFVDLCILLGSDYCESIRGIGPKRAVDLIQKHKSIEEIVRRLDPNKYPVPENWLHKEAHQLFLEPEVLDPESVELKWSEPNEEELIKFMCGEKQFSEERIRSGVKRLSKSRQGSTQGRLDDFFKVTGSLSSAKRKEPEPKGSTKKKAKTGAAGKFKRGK
#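 Steps: FEN1 (10 nM) dispensed; compound added by pin tool; 15 min at room temperature; substrate added to 50 nM final; reads at 0 min and 15 min; data normalized and fitted (four-parameter Hill).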
# TCR act = Activators of T cell receptors: qHTS campaign. primary human leukocytes, anti-CD3, IL-2 HTRF, 48 h. Potency, µM (doses to about 9.22 µM), for inactives: top-dose activation of IL-2 secretion, actives largely listed as activators. 330,000 tested, under 10 active. AID 504894, 2011; note: % of control where 0% means no effect
#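 Activity was scored as IL-2 release from primary human leukocytes given only a TCR signal (a-CD3 beads) plus compound for 48 hr. Detection used a two-antibody HTRF format read at 665nm.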
# WRN inhibitor = qHTS for Inhibitors of WRN Helicase; WRN helicase unwinding, fluorescent forked duplex, kinetic; Bifunctional 3'-5' exonuclease/ATP-dependent helicase WRN (Homo sapiens), Q14191; AID 651768, 2012; Potency, µM (top dose mostly 114 µM), without a hit: at the top dose activity change, negative = inhibition, hits mostly inhibitors; hit rate 0.46% among 360,000; note: potency is the fitted concentration of half-maximal effect; % is set by controls: 0 for no effect and ±100 for the full control effect; nearly all actives have a fitted effect of over 55% in size
#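 Primary qHTS, 1536-well format. 20 nM WRN + compound, 15 min RT; start with 100 nM forked fluorophore/quencher duplex, 2 mM ATP (final); kinetic read ex 525/em 598 nm.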
# VDR inh = Inhibitors of the vitamin D receptor (VDR): qHTS; Vitamin D3 receptor (Homo sapiens), P11473; VDR-SRC2-3 peptide fluorescence polarization, 2 h; hit rate 0.93% among 400,000; Potency, µM, for the others: max response, negative = inhibition, hits mostly inhibitors; note: potency is the fitted concentration of half-maximal effect; % is set by controls: 0 for no effect and ±100 for the full control effect
#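 VDR–SRC2-3 interaction, FP format. Cmpds 23 nl via pintool, brief spin, 2 h ambient incubation.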
# PI5P4Ka inh = qHTS for Inhibitors of phosphatidylinositol 5-phosphate 4-kinase (PI5P4K); hit rate 1.2% among 330,000; PI5P4Kalpha enzyme, ADP-Glo luminescence, 60 min; hits give low values; max response, %; active = max response of -50% or lower; inconclusive = between -30% and -50%; inactive = -30% or higher; note: value at the top dose of about 77 µM; % is set by controls: 0 for no effect and ±100 for the full control effect
# Target sequence (P48426 whole entry, looked up): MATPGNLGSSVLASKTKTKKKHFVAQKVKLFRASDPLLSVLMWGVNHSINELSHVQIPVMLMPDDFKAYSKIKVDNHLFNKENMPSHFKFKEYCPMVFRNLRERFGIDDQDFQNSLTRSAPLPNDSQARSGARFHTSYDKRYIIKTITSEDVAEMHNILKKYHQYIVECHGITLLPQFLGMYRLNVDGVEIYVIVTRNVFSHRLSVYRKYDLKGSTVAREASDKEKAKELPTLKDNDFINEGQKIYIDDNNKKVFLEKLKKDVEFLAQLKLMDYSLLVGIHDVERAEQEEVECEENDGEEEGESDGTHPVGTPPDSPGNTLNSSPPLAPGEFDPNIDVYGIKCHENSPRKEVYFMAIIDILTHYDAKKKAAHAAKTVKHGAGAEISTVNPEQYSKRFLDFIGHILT
#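 ADP-Glo luminescence end-point read after a 60 min room-temperature kinase reaction of PI5P4Kalpha plus substrate, initiated with ATP at 5 microM final. Buffer: 0.038 M HEPES pH 7.4, EGTA, 0.1% CHAPS, 5% DMSO.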
# PLK1 PBD block = qHTS for Inhibitors of PLK1-PDB (polo-like kinase 1 - polo-box domain): Primary Screen | hit rate 2.8% among 360,000 | Plk1 PBD binding of FITC phosphopeptide, fluorescence polarization | Serine/threonine-protein kinase PLK1 (Homo sapiens), P53350 | Potency, µM, inactives show max response, negative = inhibition, hits mostly inhibitors; note: potency is the fitted concentration of half-maximal effect; series mostly up to about 57 µM; % is set by controls: 0 for no effect and ±100 for the full control effect; nearly all actives have a fitted effect of over 65% in size
# * marks the source's active call; other numbers are inactive results; ? = inconclusive; / = no result shown; [ ] = another dose, or the depositor's remark. Hits are enriched below; roughly 3.7% of the tested compounds scored in any of these assays. Unless noted, calls come from the whole dose curve; as a rule, active = well fitted curve in the direction sought with a large enough effect; inconclusive = small, poorly fitted or top-dose-only effect, or another doubt; inactive = no such curve, though single readings can be large; an effect the other way counts as inactive or inconclusive.
SMILES,FEN1 inh,TCR act,WRN inhibitor,VDR inh,PI5P4Ka inh,PLK1 PBD block
COc1cc2nc(C3CCC3)n(NC(=O)COc3ccccc3)c(=O)c2cc1OC,-3.4%,-34.8%,-18.3%,?,/,26.7µM*
Cc1ccc(C)c(CN2C(=O)c3ccccc3S(=O)(=O)c3ccc(C(=O)Nc4ccccc4C(F)(F)F)cc32)c1,-2.7%,/,/,-2.5%,/,/
COCCCNC(=O)C1Cc2cc(S(=O)(=O)N3CCCC3)ccc2N1C(C)=O (centres undefined),12.4%,1.1%,7.5%,?,-19.8,21.2µM*
O=C(CSc1nccn1Cc1ccco1)Nc1cc(C(F)(F)F)ccc1Cl,-24.3%,/,/,9.9%,/,/
CCC(CC)c1nnc(NC(=O)CS(=O)(=O)c2ccccc2)s1,5.5%,-5.9%,-6.0%,?,-9.2,9.47µM*
CN(C)S(=O)(=O)c1ccc(C(=O)Nc2nnc(-c3cccs3)o2)cc1,-5.1%,9.2%,6.1%,-10.1%,-8.3,?
C=CCn1c(SCC(=O)Nc2ccc(F)cc2)nc2cc(C(=O)O)ccc2c1=O,3.4%,0.9%,-18.2%,-13.3%,-51.0*,-9.9%
COc1ccc(/C=N/NC(=O)c2nonc2N)cc1OC,1.9%,-5.4%,-32.1%,-13.3%,6.7,-1.8%
CCCc1c(-c2ccc(O)cc2)nn(-c2ccc(O)cc2)c1-c1ccc(O)cc1,-1.8%,-4.8%,0.3%,?,-52.8*,-9.6%
O=C(C[n+]1cccc(Br)c1)c1ccc2c(c1)CCCC2,-10.9%,/,/,/,/,/
Cc1ccccc1/C=N/n1c(COc2ccccc2)n[nH]c1=S,12.6%,-5.0%,-0.3%,8.2%,1.4,?
O=C(N/N=C/c1ccc(O)c(O)c1O)/C(=C/c1ccc([N+](=O)[O-])cc1)NC(=O)c1ccccc1,?,2.1%,39.8µM*,?,-86.1*,9.47µM*
Cc1ccccc1S(=O)(=O)N1[C@@H](c2ccc(Br)cc2)C(C(=O)O)=CC[C@H]1c1ccc(Cl)cc1,-4.4%,8.6%,-9.2%,?,-3.4,21.2µM*
O=C1C2=C(NC(=S)NC2c2ccc(Cl)cc2)NC(c2ccc(Cl)cc2)N1c1ccc(Cl)cc1 (centres undefined),-20.3%,-16.1%,-9.5%,6.3%,-52.0*,-1.9%
O=C1C=CC(=O)N1CCCCCCCCCCN1C(=O)C=CC1=O,10.6%,-0.8%,3.16µM*,15.8µM*,-50.6*,1.19µM*
Cc1ccc(C(=O)CCS(=O)(=O)c2ccc(F)cc2)cc1,-8.2%,6.5%,-19.9%,25.1µM*,2.0,9.47µM*
O=C(NCc1ccc(Cl)cc1)c1n[nH]c([N+](=O)[O-])c1Cl,-3.8%,-1.4%,-3.0%,?,-25.3,18.9µM*
O=C(NC(=S)Nc1ccc2ncccc2c1)c1ccccc1,-3.7%,/,-19.4%,-3.6%,2.1,-0.5%
CN(C)CCCN1C(=O)c2cc3ccccc3cc2C1=O,0.7%,1.7%,1.1%,-0.2%,4.1,-16.7%
CN(C)C(=O)c1ccc(-c2nc(-n3ccnc3)c3ccccc3n2)cc1,/,/,/,-19.2%,/,/
C(=C\c1ccnc2ccccc12)/c1ccc(N2CCNCC2)cc1,-12.1%,/,/,/,/,/
CCOc1ccc(/C=C2\CCc3ccccc3C2=O)cc1,3.7%,5.4%,15.0%,0.8%,0.6,-7.7%
COc1ccc(-c2nnc(C3CCN(C(=O)c4ccccc4F)CC3)o2)cc1,-10.6%,/,/,-16.5%,/,/
O=[N+]([O-])c1ccc(-c2ccc(C=Nc3cccc4ccccc34)o2)cc1,-12.0%,1.6%[46.1 µM],-7.1%[57.1 µM],13.5%,/,-12.1%
COc1ccc(C(=O)Nc2nc(-c3nnn(-c4cc(OC)ccc4OC)c3C)ns2)cc1,2.1%,/,/,-0.6%,/,/
SMILES,FEN1 inh,TCR act,WRN inhibitor,VDR inh,PI5P4Ka inh,PLK1 PBD block
CCOC(=O)CNC(=O)O[C@H]1C(=O)c2cc(OC)ccc2O[C@@H]1c1ccc(OC)c(Br)c1,/,/,/,2.0%,/,/
O=c1cc(-c2ccccc2O)oc2cc(O)ccc12,/,/,/,7.2%,/,/
CN(C)CCCn1c(=S)[nH]c2sc3c(c2c1=O)CCCC3,-1.5%,-5.7%,?,?,?,18.9µM*
Cc1ccc(N2CC(NC(=O)c3cccs3)CC2=O)cc1 (centres undefined),-4.9%,/,/,11.8%,/,/
Nc1nc(Cl)nc2c1ncn2C1OC(CO)C(O)C1F (centres undefined),/,/,/,-0.3%,/,/
Oc1ccc(/C=N/n2c(-c3ccccc3)n[nH]c2=S)cc1,-1.9%,-4.8%,6.0%,-3.3%,-3.6,-10.4%
O=[N+]([O-])c1cc(-c2nc(-c3ccccc3)no2)ccc1N1CCOCC1,-5.9%,/,/,7.7%,/,/
S=c1[nH]nc(-c2ccccc2)o1,5.9%,-2.6%,6.0%,-9.2%,?,29.9µM*
CN(C)/C=C/C(=O)c1ccc2noc(-c3ccccc3)c2c1,-10.2%,0.7%,1.9%[11.6 µM],-10.4%,-69.6*,-24.0%
Cc1cc(C)c2c(CC(=O)Nc3nnc(CC(C)C)s3)coc2c1,23.7%,/,/,19.8%,/,/
CCOc1ccccc1CNc1ccc(O)cc1,-9.7%,4.9%,-23.3%,39.8µM*,?,?
CSc1ccc(C(=O)C2CCCN(C(=O)c3nn(C)c(=O)c4ccccc34)C2)cc1 (centres undefined),-12.1%,-2.1%,-2.2%,-11.4%,2.4,23.8µM*
N#Cc1c(SCc2c(Cl)cccc2Cl)nc(N)[nH]c1=S,9.3%,-2.3%,3.4%,?,-65.2*,29.9µM*
O=C(c1ccccc1)N1CCCC(C(=O)N2CCCCC2)C1 (centres undefined),2.7%,-5.7%,-2.0%,2.8%,-6.8,-8.2%
COc1cccc2c1OC1(C)CC2NC(=O)N1c1cccc(C(=O)Nc2ccc3c(c2)OCCO3)c1 (centres undefined),9.2%,4.7%,0.2%,5.4%,-9.0,29.9µM*
CCCC[C@@H]1C=C(C(=O)O)[C@H](c2ccc(Cl)c(Cl)c2)N1S(=O)(=O)c1ccc(C)cc1,-12.1%,-2.1%,-16.2%,?,7.6,29.9µM*
O=C(N/N=C/c1ccc(OC(=O)c2ccccc2)c([N+](=O)[O-])c1)c1ccc(O)cc1,-0.7%,1.3%[46.1 µM],-8.3%,7.4%,-78.7*,?
S=c1[nH]c2ccccc2s1,/,/,/,35.5µM*,/,/
C/C=C(\C)NNC(=O)Cc1ccc(OC)cc1,3.4%,/,/,/,/,/
